Compounds with a hit are over-represented: about 10% of the library has one in this group of screens.
ELG1 repair inh: blocks ELG1-dependent DNA repair in HEK293T cells; HEK293T ELG1-luciferase reporter, luminescence, 16 h; DNA damage induced by 5-fluorouridine; Potency, µM (top dose mostly 46.1 µM), for inactives: top-dose activity change, negative = inhibition, actives largely listed as inhibitors; 330,000 compounds, 2.3% hits; further: on the % scale 0 is the no-effect control and ±100 the full control effect; nearly all actives have a fitted effect of over 55% in size
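Luminescence from the luciferase reporter, measured 30 min after ONE-Glo reagent at room temperature, was the read-out. Beforehand, 2,000 cells per well were exposed for 16 hr at 37 °C to 5-fluorouridine together with compound or vehicle.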
SW480 rerep: inducers of DNA re-replication in SW480 colon cancer cells | SW480 DNA re-replication, Hoechst DNA content imaging, 48 h | Potency, µM (top dose mostly 46.1 µM), inactives show at the highest dose re-replication activation, actives largely listed as activators | 340,000 compounds, 1.8% hits | AID 624297; further: % of control where 0% means no effect; nearly all actives have a fitted effect of over 55% in size
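SW480 cells exposed to compounds for 48 hr at 37 C, 5% CO2, then Hoechst-stained 40 min. Nuclear DNA content imaged by fluorescence scanning (405 nm excitation, 500-530 nm emission); re-replication scored as increased high-intensity nuclei.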
MCF10A rerep: induces DNA re-replication in MCF 10a normal breast cells | Potency, µM (doses to about 46.1 µM), for the others: top-dose activity, positive = re-replication, actives largely listed as activators | 350,000 compounds, 2.9% hits | AID 624296 | MCF 10A DNA re-replication, Hoechst nuclear intensity, 48 h; further: % of control where 0% means no effect; nearly all actives have a fitted effect of over 50% in size
VP16 counter: counter-screen for ROR gamma inhibitors: Gal4-VP16 reporter | Drosophila S2 Gal4-VP16 UAS-luciferase, luminescence, 20 h | Potency, µM (highest dose often 53.6 µM), inactives show at the top dose activity, negative = inhibition, usual class: inhibitors | AID 2546 | 310,000 compounds, 3.5% hits;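 further: Gal4-VP16 expression switched on by copper sulfate through the metallothionein promoter; on the % scale 0 is the no-effect control and ±100 the full control effect; nearly all actives have a fitted effect of over 50% in size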
RORgamma inh: ROR gamma (mouse) transcription inhibition. P51450. Drosophila S2 Gal4-RORgamma UAS-luciferase reporter, 20 h. Potency, µM (doses to about 53.6 µM), for inactives: at the highest dose activity change, negative = inhibition, usual class: inhibitors. 310,000 compounds, 5.4% hits; further: on the % scale 0 is the no-effect control and ±100 the full control effect; nearly all actives have a fitted effect of over 60% in size
Target sequence (P51450 whole entry, looked up, the tested form may be a part): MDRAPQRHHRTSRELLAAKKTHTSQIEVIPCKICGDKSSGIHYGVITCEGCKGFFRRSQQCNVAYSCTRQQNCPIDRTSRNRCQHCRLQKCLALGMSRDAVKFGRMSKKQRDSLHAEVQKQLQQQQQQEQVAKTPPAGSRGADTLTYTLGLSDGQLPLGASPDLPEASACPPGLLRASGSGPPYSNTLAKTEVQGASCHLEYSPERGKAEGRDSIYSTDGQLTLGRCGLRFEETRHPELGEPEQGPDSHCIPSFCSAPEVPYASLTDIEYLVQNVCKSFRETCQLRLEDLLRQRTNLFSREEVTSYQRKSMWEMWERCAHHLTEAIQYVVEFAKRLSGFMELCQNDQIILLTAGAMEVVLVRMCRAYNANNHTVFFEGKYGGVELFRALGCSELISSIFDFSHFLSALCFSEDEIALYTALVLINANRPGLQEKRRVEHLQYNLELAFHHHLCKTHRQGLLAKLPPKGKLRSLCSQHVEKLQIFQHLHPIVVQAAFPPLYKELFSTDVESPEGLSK
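Luciferase reporter read in Schneider cells carrying Gal4-RORγ (mouse) and UAS-Photinus luciferase; cells given compound 1 h before 700 uM copper sulfate induction, then incubated 20 h at ambient temperature.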
* = called active by the depositor; [ ] = remark or other dose. The call rests on the fitted dose curve; in most records, active means well fitted curve in the direction sought with a large enough effect; inconclusive means small, poorly fitted or top-dose-only effect, or another doubt; inactive means no such curve, though single readings can be large; an effect the other way counts as inactive or inconclusive. Potency means the concentration at half of the fitted maximal effect.

What do the screens show for `O=C(N/N=C/c1cccc(O)c1)c1cc(-c2ccc3c(c2)OCO3)n[nH]1`?
ELG1 repair inh: inconclusive; SW480 rerep: -9%; MCF10A rerep: 14%; VP16 counter: -25%; RORgamma inh: -32%

How did OCC1=CC[N+]2(Cc3ccccc3)CCC(O)[C@@H]12 (stereo partly specified) do in these assays?
VP16 counter: -6%; RORgamma inh: 2%

What do the screens show for `O=C(Nc1cccc(Cl)c1)OCCOCCOC(=O)Nc1cccc(Cl)c1`?
SW480 rerep: 2%; MCF10A rerep: 21µM*

Results for CCOC(=O)c1ccc(NC(=O)c2nc[nH]c2C(=O)NCCCCNC(=O)c2[nH]cnc2C(=O)Nc2ccc(C(=O)OCC)cc2)cc1 ?
ELG1 repair inh: inconclusive; SW480 rerep: -10%; MCF10A rerep: 6%

Results for O=C(Nc1cccc(-c2nc3ccccc3s2)c1)c1cc(-n2cnnc2)ccc1Cl ?
ELG1 repair inh: inconclusive; SW480 rerep: inconclusive; MCF10A rerep: inconclusive; VP16 counter: -5%; RORgamma inh: 5%

Results for CC(C)CC(=O)NC(NC(=S)Nc1cccc2cccnc12)C(Cl)(Cl)Cl (stereo unspecified) ?
ELG1 repair inh: inconclusive; SW480 rerep: 4%; MCF10A rerep: -1%; VP16 counter: -14%; RORgamma inh: inconclusive

How did CCCCNC(=O)c1ccc(Cn2c(=S)[nH]c3c([nH]c4ccc(OC)cc43)c2=O)cc1 do in these assays?
ELG1 repair inh: inconclusive; SW480 rerep: inconclusive; MCF10A rerep: 16µM*; VP16 counter: 18µM*; RORgamma inh: 13µM*

How did CCOC(=O)c1nnc(-c2ccccc2)nc1Sc1c(Cl)cccc1Cl do in these assays?
ELG1 repair inh: 3%; SW480 rerep: inconclusive; MCF10A rerep: 15µM*; VP16 counter: 18µM*; RORgamma inh: -28%

Results for S=C1NC(c2ccccc2)=NCN1c1ccccc1 ?
ELG1 repair inh: inconclusive; SW480 rerep: -2%; MCF10A rerep: 2%; VP16 counter: 1%; RORgamma inh: 10µM*

Results for Cc1c(CCC(=O)O)c(=O)oc2cc3oc4c(c3cc12)CCCC4 ?
ELG1 repair inh: inconclusive; SW480 rerep: -6%; MCF10A rerep: -2%; VP16 counter: inconclusive; RORgamma inh: inconclusive

How did CN1C2CCC1/C(=C\c1ccccc1F)C(=O)/C2=C/c1ccccc1F do in these assays?
ELG1 repair inh: -1%; SW480 rerep: 12%; MCF10A rerep: inconclusive; VP16 counter: 11%; RORgamma inh: -29%

Results for Cc1ccc(C)c(NC(=O)COC(=O)c2ccc(S(=O)(=O)N3CCCCC3)cc2)c1 ?
ELG1 repair inh: 9%; SW480 rerep: -10%; MCF10A rerep: -9%

What do the screens show for `CC12CCC(O)CC1=CCC1C2CCC2(C)C3=NN=CC3CC12` (stereo unspecified)?
SW480 rerep: inconclusive; MCF10A rerep: 18µM*

Results for CC(=O)N1C(C)(C)CC(=NOS(=O)(=O)c2ccccc2)CC1(C)C ?
ELG1 repair inh: inconclusive; SW480 rerep: -12%; MCF10A rerep: -9%; VP16 counter: 1%[10 µM]; RORgamma inh: 12%

What do the screens show for `Cn1c(=O)c(-c2ccccc2)nc2cnc(Nc3ccccc3)nc21`?
VP16 counter: 11%; RORgamma inh: -15%

What do the screens show for `O=C(COC(=O)Cn1cnc2ccccc21)Nc1cc2c(cc1Cl)C(=O)c1ccccc1C2=O`?
ELG1 repair inh: inconclusive; SW480 rerep: 0%; MCF10A rerep: inconclusive; VP16 counter: inconclusive; RORgamma inh: 2.8µM*

What do the screens show for `COC(=O)c1c(NC(=O)C(=O)N2CCOCC2)sc2c1CCCC2`?
ELG1 repair inh: -5%; SW480 rerep: inconclusive; MCF10A rerep: -2%; VP16 counter: 4%; RORgamma inh: 2%

Results for Cc1ccc(C(=O)NC(=S)NNC(=O)COc2ccccc2C)cc1 ?
ELG1 repair inh: 27%; SW480 rerep: -10%; MCF10A rerep: 7%; VP16 counter: inconclusive; RORgamma inh: 4µM*

Results for COc1cc(C(=O)OC2CCOC2=O)cc(Cl)c1OC (stereo unspecified) ?
ELG1 repair inh: 3%; SW480 rerep: -8%; MCF10A rerep: -14%; VP16 counter: 1%; RORgamma inh: -11%

How did COc1ccc(C(C(=O)NCC2CCCO2)N(Cc2cccs2)C(=O)c2snc(C(N)=O)c2N)cc1OC (stereo unspecified) do in these assays?
ELG1 repair inh: inconclusive; SW480 rerep: -3%; MCF10A rerep: 0%; VP16 counter: 6%; RORgamma inh: 19%

Results for CC(C)(C)OC(=O)N1CCC(NC(=O)c2[nH]cnc2C(=O)Nc2cccc(Cl)c2)CC1 ?
ELG1 repair inh: 18µM*; SW480 rerep: 1%; MCF10A rerep: -11%

What do the screens show for `C=CCn1c(CCc2cc(C(C)(C)C)c(O)c(C(C)(C)C)c2)n[nH]c1=S`?
ELG1 repair inh: -14%; SW480 rerep: 15%; MCF10A rerep: inconclusive; VP16 counter: 7.9µM*; RORgamma inh: 2.5µM*

How did CCC(Sc1nncn1C)C(=O)Nc1cc(C)on1 (stereo unspecified) do in these assays?
ELG1 repair inh: 6%; SW480 rerep: 0%; MCF10A rerep: 0%; VP16 counter: -4%; RORgamma inh: -2%

Results for Cc1ccccc1-n1c(SCC(=O)c2cc(C)n(C)c2C)nnc1-c1ccncc1 ?
ELG1 repair inh: 11µM*; SW480 rerep: 4%; MCF10A rerep: 14%; VP16 counter: 4%; RORgamma inh: 20%

Results for O=C(Nc1nccs1)c1ccc(S(=O)(=O)NCC2CCCCC2)cc1 ?
ELG1 repair inh: 2%; SW480 rerep: 0%; MCF10A rerep: inconclusive; VP16 counter: -3%; RORgamma inh: 11µM*

How did O=C(c1cnn2c1NC(c1ccco1)CC2C(F)(F)F)N1CCN(c2cccc(Cl)c2)CC1 (stereo unspecified) do in these assays?
ELG1 repair inh: 10µM*; SW480 rerep: inconclusive; MCF10A rerep: 7.3µM*; VP16 counter: -14%[0.365 µM]; RORgamma inh: inconclusive

What do the screens show for `NC(=S)N/N=C1\CCOc2ccc(Cl)cc21`?
ELG1 repair inh: 21µM*; SW480 rerep: -35%; MCF10A rerep: 1%; VP16 counter: 8.9µM*; RORgamma inh: 3.2µM*

What do the screens show for `NS(=O)(=O)c1ccc(CCNC(=O)CSCC(=O)Nc2ccc(Cl)cc2)cc1`?
ELG1 repair inh: -14%; SW480 rerep: -14%; MCF10A rerep: -1%

Results for COc1ccc(C2/C=C\CN(C(=O)C3CC3)C(Cc3ccccc3)C(=O)N2Cc2ccc(F)cc2)cc1 (stereo unspecified) ?
VP16 counter: inconclusive; RORgamma inh: 10µM*

How did O=C(Nc1nnc(C2=COCCO2)o1)c1ccc(F)cc1 do in these assays?
ELG1 repair inh: 7%; SW480 rerep: inconclusive; MCF10A rerep: -2%; VP16 counter: 0.79µM*; RORgamma inh: 0.89µM*

Screening data deposited in PubChem BioAssay by National Center for Advancing Translational Sciences (NCATS).
